Compounds with a hit are over-represented: about 2.9% of the library has one in this group of screens.
SKN-1 block = blocks SKN-1 activity in C. elegans; C. elegans VP596 Pgst-4::GFP/RFP ratio, acrylamide-induced, 24 h; inhibition, % at 21.8 µM; actives 0.49% (n = 360,000);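 active = interference check ratio from 0.5 to 1.5 plus GFP to RFP signal ratio inhibition reaching or exceeding a fixed threshold, cut at about 30% in these data, passing the limit was not always enough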
PG9 Ab binder = small molecules binding HIV-1 gp120 antibody PG9; TR-FRET gp120-PG9 antibody binding; inhibition, % at 6.7 µM; actives 0.43% (n = 360,000); AID 624416; in the data active = inhibition above about 8.5%
Rev-erbA mod = Rev-erb alpha (human) modulation. P20393. actives 0.79% (n = 370,000). AID 1259318. activity, % at 10 µM. Rev-erbα–FITC-DNA binding, fluorescence polarization, 90 min;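 active = activity above about 14%, limit read from the data; passing the limit was not always enough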;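 note: 0% = DMSO wells with 35 nM protein and 100% = DMSO wells with 750 nM protein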
Target sequence (P20393 whole entry, looked up): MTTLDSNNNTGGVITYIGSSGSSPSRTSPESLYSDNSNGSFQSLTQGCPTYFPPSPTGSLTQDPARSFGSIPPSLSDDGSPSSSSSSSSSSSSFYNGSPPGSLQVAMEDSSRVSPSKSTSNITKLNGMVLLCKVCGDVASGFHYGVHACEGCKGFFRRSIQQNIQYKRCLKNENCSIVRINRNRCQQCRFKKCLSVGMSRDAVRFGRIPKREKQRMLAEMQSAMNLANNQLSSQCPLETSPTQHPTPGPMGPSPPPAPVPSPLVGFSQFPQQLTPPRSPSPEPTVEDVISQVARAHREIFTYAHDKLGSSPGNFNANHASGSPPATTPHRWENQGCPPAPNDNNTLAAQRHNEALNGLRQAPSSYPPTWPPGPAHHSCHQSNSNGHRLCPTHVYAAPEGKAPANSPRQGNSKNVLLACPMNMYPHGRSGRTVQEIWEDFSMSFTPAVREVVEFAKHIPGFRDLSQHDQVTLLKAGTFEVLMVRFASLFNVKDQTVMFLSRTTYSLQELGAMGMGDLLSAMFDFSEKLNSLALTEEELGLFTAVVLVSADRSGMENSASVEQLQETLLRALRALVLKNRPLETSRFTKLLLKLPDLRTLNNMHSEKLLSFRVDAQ
EP2 mod = modulators of human EP2 prostaglandin E2 receptor; AID 940; P43116; EP2-expressing cells, cAMP HTRF FRET, PGE2 co-stimulation; induction, % at 25 µM; actives 0.83% (n = 260,000);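 active = compounds whose cAMP rise, as percent of the full-agonist control response, exceeds 60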;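 note: rat C6 glioma line stably carrying human EP2 under a CMV promoter; the protocol text gives 20 µM as final concentration; 100% = response of wells given 1 µM PGE2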
EP2 antag = blocks the human prostaglandin E2 receptor EP2 | C6 glioma cells expressing human EP2, cAMP TR-FRET; cells stimulated with saturating PGE2 | P43116 | actives 0.52% (n = 260,000) | inhibition, % at 25 µM | AID 1422;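 active = percent inhibition above 40 after rounding to a whole number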;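 note: rat C6 glioma host cells with rolipram phosphodiesterase inhibitor present; the protocol text gives 20 µM as final concentration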
RAM network inh = inhibitors of the yeast RAM network. S. cerevisiae dse1pr::URA3 reporter, 5-FOA growth OD615, 2 d; analog-sensitive cbk1-as2 kinase mutant strain. inhibition, % at 50 µM. actives 1.8% (n = 190,000);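 active = inhibition above a set limit, 3 SD over mean compound inhibition, cut at about 8.4% in these data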;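 note: 0% = DMSO-only wells with no growth and 100% = 10 µM 1-NA-PP1 full growth; inhibition rescues growth on 5-FOA so higher OD means more RAM inhibition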
PG9 binder conf = confirmation of small molecules binding HIV-1 gp120 antibody PG9; inhibition, % at 6.7 µM; actives 90% (n = 1,500); shares compounds with PG9 Ab binder; TR-FRET PG9 antibody binding, biochemical; in the data active = inhibition above about 9%
PGV04 counter = PGV04 control antibody binding, counter-screen. AID 651604. TR-FRET PGV04 antibody-gp120 binding, biochemical. shares compounds with PG9 Ab binder. actives 95% (n = 1,500). inhibition, % at 6.7 µM; in the data active = inhibition above about 9.5%
PG9 binder DR = small molecules binding HIV-1 gp120 antibody PG9. shares compounds with PG9 Ab binder. TR-FRET PG9 antibody-gp120 binding inhibition. IC50, µM. 95 tested, under 10 active. AID 651848; in the data active = IC50 below about 10 µM
PGV04 DR counter = counter-screen for PG9 binders: binding to control antibody PGV04; shares compounds with PG9 Ab binder; TR-FRET binding to control antibody PGV04; IC50, µM; actives 20% (n = 95); AID 651937
PG126 binding DR = binds control antibody PG126 in PG9 counter-screen. TR-FRET binding to antibody PG126, counterscreen. actives 20% (n = 95). shares compounds with PG9 Ab binder. IC50, µM
NR1D1 mod conf = Rev-erb alpha (human) modulation, hit confirmation; shares compounds with Rev-erbA mod; Rev-erb alpha FITC-DNA binding, fluorescence polarization, 90 min; activation, % at 25 µM; actives 61% (n = 3,000);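 active = activation at or above a set limit, or at least 3 SD above the negative control mean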;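 note: 0% = 35 nM protein with DMSO and 100% = 750 nM protein high control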
RORg DNA counter = affects RORgamma DNA binding in a Rev-erb alpha counter-screen; shares compounds with Rev-erbA mod; purified RORgamma protein-FITC-DNA binding, fluorescence polarization; IC50, µM; actives 8% (n = 910); AID 1259320;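 active = Compounds whose fitted half-maximal concentration for disrupting protein-DNA binding is below 10 micromolar; the record names Rev-erb in its text, so the target is in doubt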
Active calls of the source: *; i = inactive; / = no result given. Cut-off read from the data, not from the text of the source, unless noted: active = IC50 below about 9 µM; inactive = the rest.

SMILES	SKN-1 block	PG9 Ab binder	Rev-erbA mod	EP2 mod	EP2 antag	RAM network inh	PG9 binder conf	PGV04 counter	NR1D1 mod conf	others
O=C(CSc1nc2ncc(Cl)cc2[nH]1)c1c[nH]c2ccccc12	-14	35*	23*	-38	27	/	35*	51*	23*
CC(C)NC(=O)Cn1c2ccccc2n2c(SCC(=O)N3CCc4ccccc4C3)nnc12	/	/	/	4	11	/	/	/	/
O=c1[nH]cnc2c1sc1nc3c(c(-c4ccc(Cl)cc4)c12)CCC3	28	11*	39*	61*	10	4	28*	16*	10	PG9 binder DR=i;PGV04 DR counter=6.4*;PG126 binding DR=8.6*
O=C(CN1C(=O)c2ccccc2S1(=O)=O)N1C2CCC1CC(c1ccc(F)cc1)C2 (stereo not drawn)	/	/	/	-19	6	/	/	/	/
C=C1C(=O)OC2CC1C(OC(C)=O)C/C(C)=C/CC/C(C)=C/CC[C@]2(C)O (stereo partly drawn)	/	/	/	-9	6	/	/	/	/
CCCCc1nc2sc3c(=O)n(N)cnc3c2c2c1CCCC2	-5	0	2	6	10	3	/	/	/
COc1cccc(NC(=O)CSc2ncnc3c2oc2ccccc23)c1	5	69*	685*	-1	11	5	75*	93*	749*	RORg DNA counter=>40
O=C(CSc1nnc2c(n1)[nH]c1cccc(C(F)(F)F)c12)NCC1CCCO1 (stereo not drawn)	/	/	/	-15	11	/	/	/	/
CC(=O)Nc1ccc(C(=O)CSc2cc(C)c3cccc(C)c3n2)cc1	3	17*	37*	13	6	5	23*	48*	30*
CCc1cccc(NC(=O)c2ccc(Cn3c(=O)[nH]c4ccsc4c3=O)cc2)c1	-11	25*	55*	6	6	5	29*	40*	60*	RORg DNA counter=i
COc1ccc(-n2nc(C(=O)NCC(=O)Nc3cccc(Cl)c3)c3ccccc3c2=O)cc1OC	26	39*	289*	/	/	/	35*	66*	273*	RORg DNA counter=>40
CCOCc1nnc(NC(=O)c2ccccc2SCCOC)s1	/	/	/	14	13	/	/	/	/
CC(C)c1nnc(NC(=O)c2ncoc2-c2ccccc2F)s1	/	/	/	-23	/	/	/	/	/
CCOc1ccc(C(=O)Nc2ccc(NC(=O)c3ccco3)c(Cl)c2)cc1Cl	2	4	22	2	/	4	/	/	/
Cc1ccc(C(O)CN2CCC3(CC2)CC(O)c2cc(Cl)c(C)cc2O3)cc1 (stereo not drawn)	/	/	/	-95	4	/	/	/	/
O=S(=O)(c1ccc(F)cc1)N1CCN(c2ccc(F)cc2)CC1	-3	0	0	/	/	/	/	/	/
Cc1ccc2oc(=O)c3cnn(CC(=O)N4CCCc5ccccc54)c3c2c1	-9	15*	51*	-6	10	3	35*	51*	44*
C=CCn1c(NC(=O)c2ccc(C)cc2)nc2ccccc21	0	40*	27*	/	/	/	26*	40*	-1
CCOc1ccc(OCC)c(NC(=O)c2[nH]c(C)c(C(C)=O)c2C)c1	-5	16*	59*	39	20	6	11*	8	52*	PG9 binder DR=>67;PGV04 DR counter=3.6*;PG126 binding DR=3.9*;RORg DNA counter=>40
Cc1sc2nc(SCC(=O)NCc3ccco3)n(Cc3ccccc3)c(=O)c2c1C	-12	20*	37*	42	14	3	14*	20*	31*
COc1ccc2[nH]c(C(=O)Nc3ccc(F)cc3Br)cc2c1	4	16*	68*	-2	22	/	22*	65*	79*	RORg DNA counter=>40
Clc1ccccc1Nc1nc(NCc2ccccc2)nc2ccsc12	9	18*	21*	/	/	/	27*	36*	5
CC(NS(=O)(=O)c1ccc(OCC(=O)N2CCOCC2)cc1)c1ccccc1 (stereo not drawn)	-6	0	3	24	11	0	/	/	/
Clc1cc2c(cc1CN1CCC(c3[nH]ncc3-c3ccncc3)CC1)OCO2	/	/	/	-17	/	/	/	/	/
COc1ccc(-n2nc(C(=O)NCC(=O)Nc3ccc(F)cc3)c3ccccc3c2=O)cc1	1	11*	39*	/	/	/	17*	25*	8
SMILES	SKN-1 block	PG9 Ab binder	Rev-erbA mod	EP2 mod	EP2 antag	RAM network inh	PG9 binder conf	PGV04 counter	NR1D1 mod conf	others
Cc1cc(-n2c(SCC(=O)Nc3ccc(Br)cc3)nc3n[nH]c(C)c3c2=N)ccc1Cl	-2	24*	37*	/	/	/	21*	29*	22*
CCc1cc2cc3c(cc2nc1SCC(=O)Nc1cc(OC)cc(OC)c1)OCCO3	/	/	/	16	18	/	/	/	/
NC(=O)CSc1nc2c(c(=O)n1-c1ccccc1)C1(CCCCC1)Cc1ccccc1-2	-9	3	20	43	12	8	/	/	/
Cc1ccc(-n2cc(C(=O)c3ccccc3O)cn2)cc1	-22	2	0	7	/	6	/	/	/
COc1ccc(Br)cc1-c1nc2c(c(=O)[nH]c(=O)n2Cc2ccccc2)n1C	11	45*	92*	/	/	/	69*	20*	52*	PG9 binder DR=9.5*;PGV04 DR counter=5.1*;PG126 binding DR=5.7*;RORg DNA counter=>40
CCOC(=O)c1cc2sc(C)cc2n1CC(=O)NCc1ccc(F)cc1	3	59*	27*	9	19	2	49*	75*	11
CSc1ccc(/C=C2\C(=N)N3N=C(CC(=O)N4CCOCC4)SC3=NC2=O)cc1	-10	1	11	/	/	/	/	/	/
COc1ccccc1C1C(C(C)=O)=C(O)C(=O)N1CCc1c[nH]c2ccccc12 (stereo not drawn)	/	/	/	-2	7	/	/	/	/
Cc1ccc(-n2c(SCC(=O)NCc3ccco3)nc3sc(C)c(C)c3c2=O)cc1	-11	30*	67*	12	12	3	29*	42*	63*
O=C(NCCc1nc(-c2ccncc2)n[nH]1)c1ccc(CN2CCCCC2)cc1	/	/	/	-56	7	/	/	/	/
